We go through 26 compounds from PubChem BioAssay (EPA / NIEHS).

Assay [1] is described as follows: CCTE_Shafer_MEA_dev_active_electrodes_number: CCTE's Neural Network Formation Assay for Number of Active Electrodes, Shafer Lab (AID 2284040; active = hit-call score of the fitted dose curve at least 0.9, where 1 is the maximum;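 for AC50: potency for loss of active electrodes versus DMSO so lower counts are hits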). In short, it runs like this: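 Primary rat cortical neurons on 16-electrode MEA wells, exposed from day 0 through day 12 with compound renewed at DIV 5 and 9 feeds. Active electrodes (mean firing ≥5 spikes/min) counted at DIV 5, 7, 9, 12; trapezoidal AUC across days, loss-of-signal versus DMSO.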

A short description of assay [2]: CCTE_Shafer_MEA_dev_burst_rate: CCTE's Neural Network Formation Assay for Burst Rate, Shafer Lab (AID 2284042).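 For AC50: potency for loss of burst rate below DMSO control.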 In short, it runs like this:
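Exposure ran continuously over 12 days of network development in rat cortical cultures, with compound refreshed during full media changes on DIV 5 and 9. Single-electrode bursts per recording time, well-mean over active electrodes, trapezoidal AUC across days 5–12, fitted downward relative to DMSO.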

The nature of assay [3]: CCTE_Shafer_MEA_dev_bursting_electrodes_number: CCTE's Neural Network Formation Assay for Number of Bursting Electrodes, Shafer Lab (AID 2284043; active = hit-call score of the fitted dose curve at least 0.9, where 1 is the maximum;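 for AC50: potency is for loss of bursting electrodes relative to DMSO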). Summed up: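 Primary rat cortical neurons were cultured on PEI-coated 48-well MEA plates (16 electrodes/well) and exposed from plating through day 12, with compound renewed at feeds on DIV 5 and 9. Electrodes bursting ≥1 per 2 min were counted on DIV 5, 7, 9, 12; trapezoidal AUC taken.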

A short description of assay [4]: CCTE_Shafer_MEA_dev_interburst_interval_mean: CCTE's Neural Network Formation Assay for Mean Interburst Interval, Shafer Lab (AID 2284046).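 Note: curve fitted for decrease in interburst interval relative to DMSO.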 In short, it runs like this: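 Primary rat cortical neurons on PEI-coated 48-well MEA plates (laminin added with cells at plating) (16 electrodes/well), exposed from plating day 0 with renewal at DIV 5 and 9. Mean inter-burst interval averaged over bursting electrodes, AUC across days 5, 7, 9, 12; DMSO baseline.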

The nature of assay [5]: CCTE_Shafer_MEA_dev_inter_network_spike_interval_mean: CCTE's Neural Network Formation Assay for Mean Inter-network Spike Interval, Shafer Lab (AID 2284047).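 For AC50: potency for a decrease in mean inter-network spike interval below DMSO.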 Summed up:
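Mean time between consecutive network-spike peaks, recorded extracellularly (adaptive spike detection) on DIV 5, 7, 9 and 12, summarized as trapezoidal AUC. Rat cortical cultures on MEAs dosed continuously days 0–12, re-dosed at feeds; loss-of-signal fit relative to DMSO.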

The nature of assay [6]: CCTE_Shafer_MEA_dev_network_spike_number: CCTE's Neural Network Formation Assay for Number of Network Spikes, Shafer Lab (AID 2284048).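 For AC50: fit as a loss of signal meaning fewer network spikes than DMSO.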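 Note: synchronized bursts across electrodes counted on days 5 7 9 12 and integrated as AUC.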 In short, it runs like this: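 Primary rat cortical neurons were seeded at 1.5 x 10^5 cells/well on PEI-coated 16-electrode MEA wells with laminin, exposed from plating day 0, compound renewed at DIV 5 and 9. Network spikes were recorded on days 5, 7, 9, 12 and summarized as trapezoidal AUC versus DMSO.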

Assay [7] is described as follows: CCTE_Shafer_MEA_dev_network_spike_peak: CCTE's Neural Network Formation Assay for Mean Number of Electrodes in Network Spike, Shafer Lab (AID 2284049).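 For AC50: fitted for loss of signal meaning fewer electrodes in network spikes than DMSO.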 In short, it runs like this:
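Continuous 12-day exposure of rat cortical cultures, starting at plating, on MEA plates. Endpoint: electrodes participating in network-spike peaks, AUC across DIV 5–12, DMSO as negative control.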

A short description of assay [8]: CCTE_Shafer_MEA_dev_spike_duration_mean: CCTE's Neural Network Formation Assay for Mean Spike Duration, Shafer Lab (AID 2284051).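 For AC50: potency for a decrease in mean network spike duration versus DMSO.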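 Note: mean network spike duration pooled as area under curve over DIV 5 to 12 recordings.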 In short, it runs like this:
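Spontaneous activity was recorded on days 5, 7, 9 and 12 from rat cortical cultures grown on microelectrode arrays and dosed continuously from day 0, with media and compound renewed after the DIV 5 and 9 recordings. Network-spike duration was collapsed by area under the curve.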

The nature of assay [9]: CCTE_Shafer_MEA_dev_per_network_spike_spike_number_mean: CCTE's Neural Network Formation Assay for Mean Number of Spikes in a Network Spike, Shafer Lab (AID 2284053).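 For AC50: fitted as decrease in spikes per network spike relative to DMSO.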 Summed up:
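Mean spike count within each network spike, taken in a 0.05 s window at its peak, was recorded on days 5, 7, 9 and 12 and integrated as trapezoidal area under the curve. Rat cortical cultures on MEA plates received continuous compound from day 0, refreshed at medium changes on DIV 5 and 9.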

A short description of assay [10]: CCTE_Shafer_MEA_dev_per_network_spike_spike_percent: CCTE's Neural Network Formation Assay for Percent of Spikes in a Network Spike, Shafer Lab (AID 2284054). Summed up:
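Primary rat cortical neurons on 16-electrode MEA wells (PEI-coated, laminin at plating), exposed from day 0 with renewal at DIV 5 and 9; spikes within 0.05 s of network-spike peaks over total spikes, AUC across days 5, 7, 9, 12.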

A short description of assay [11]: CCTE_Shafer_MEA_dev_AB: CCTE's Alamar Blue Assay for Cytotoxicity in the Neural Network Formation Assay, Shafer Lab (AID 2284083; active = hit-call score of the fitted dose curve at least 0.9, where 1 is the maximum;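 note: resazurin reduction fluorescence as viability of cultured neurons; twelve days of exposure from plating with re-dosing on DIV 5 and 9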). Summed up: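 Resazurin fluorescence, relative to DMSO, gauges viability after twelve days of exposure that began at plating of rat cortical neurons (1.5 x 10^5 cells/well, 48-well MEA); treatment renewed with full medium exchange on DIV 5 and 9.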
A general note: The colour change of resazurin is a common sign of viable cells or microbes.

Assay [12] is described as follows: CCTE_Shafer_MEA_dev_mutual_information_norm: CCTE's Neural Network Formation Assay for Mutual Information Normalization, Shafer Lab (AID 2284091).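 For AC50: mutual information between electrodes summarised as area under curve across four recording days; potency is for a decrease in mutual information relative to DMSO.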 In short, it runs like this:
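Rat cortical cultures, 48-well MEA, continuous exposure DIV 0–12 with full media/compound change DIV 5 and 9. Readout: inter-electrode mutual information, AxIS adaptive spike detection; AUC across DIV 5/7/9/12 recordings; DMSO baseline, negative fitting direction.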

Assay [13] deals with Estrogen receptor (Homo sapiens) (UniProt P03372). In words: CCTE_Deisenroth_AIME_384WELL_LUC_Shift: CCTE's 384-well Estrogen Receptor Transactivation Assay with AIME metabolic competence data shift (ERTA luciferase; difference in metabolism positive and negative), Deisenroth Lab (AID 2284041).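 Note: shift is response with S9 minus without S9 so positive means metabolism raised ER signal.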 Summed up: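 Here, parent compounds undergo 2 h phase I metabolism by PB/BNF-induced rat S9 before 24 h transactivation in VM7Luc4E2 cells; the curve models S9-positive minus S9-negative response over a 10-point series.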

A short description of assay [14]: CCTE_Shafer_MEA_acute_LDH: CCTE's Lactate Dehydrogenase Assay for Cytotoxicity in the Neural Acute Assay, Shafer Lab (AID 2284086; active = hit-call score of the fitted dose curve at least 0.9, where 1 is the maximum;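 note: active means LDH release rises above DMSO vehicle level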). Summed up: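 Rat cortical neurons cultured on microelectrode arrays; baseline 40-min recording, compound added, second 40-min recording; medium then sampled for released LDH (colorimetric kit, 490 nm). DMSO = negative control.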
Assay [15] can be described thus: CCTE_Shafer_MEA_acute_AB: CCTE's Alamar Blue Assay for Cytotoxicity in the Neural Acute Assay, Shafer Lab (AID 2284069; active = hit-call score of the fitted dose curve at least 0.9, where 1 is the maximum;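 note: active compounds lower the viability signal compared with DMSO wells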). In short, it runs like this:
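Resazurin reduction (CellTiter Blue, 1:6 in fresh medium) read at ex 544/em 590 nm marks viability loss relative to DMSO. Cells: primary rat cortical neuron networks on microelectrode arrays, treated after baseline recording at 13 or 15 days in vitro.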

In assay [16] the test system is DIO2 (gene 1734). The experiment in a line: CCTE_GLTED_hDIO2: CCTE's human Deiodinase 2 (DIO2) Inhibition Assay, Great Lakes Toxicology and Ecology Division (GLTED) Lab (AID 2284050; active = hit-call score of the fitted dose curve at least 0.9, where 1 is the maximum). In short, it runs like this:
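hDIO2 enzyme + test chem, 3 h → free iodide from substrate; step 2: Sandell-Kolthoff (Ce IV reduction by As, iodide-catalysed), spectrophotometric read. Triplicate plates; DMSO = baseline.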

For assay [17], the system named is DIO3 (gene 1735). In words: CCTE_GLTED_hDIO3: CCTE's human Deiodinase 3 (DIO3) Inhibition Assay, Great Lakes Toxicology and Ecology Division (GLTED) Lab (AID 2284055; active = hit-call score of the fitted dose curve at least 0.9, where 1 is the maximum;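 note: potency is for inhibition seen as loss of released iodide signal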). In short, it runs like this: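 Absorbance from the Sandell-Kolthoff reaction reports iodide released by human DIO3 during a 3-hour incubation with chemical. Inhibition scored as signal loss against DMSO controls.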

Records with an inconclusive call do not appear. Active and inactive are the calls of the source. Rule for the calls, unless noted: active = hit-call score of the fitted dose curve at least 0.9, where 1 is the maximum; inactive = score below 0.9.

Estrogen receptor (Homo sapiens), sequence (P03372 whole entry, looked up): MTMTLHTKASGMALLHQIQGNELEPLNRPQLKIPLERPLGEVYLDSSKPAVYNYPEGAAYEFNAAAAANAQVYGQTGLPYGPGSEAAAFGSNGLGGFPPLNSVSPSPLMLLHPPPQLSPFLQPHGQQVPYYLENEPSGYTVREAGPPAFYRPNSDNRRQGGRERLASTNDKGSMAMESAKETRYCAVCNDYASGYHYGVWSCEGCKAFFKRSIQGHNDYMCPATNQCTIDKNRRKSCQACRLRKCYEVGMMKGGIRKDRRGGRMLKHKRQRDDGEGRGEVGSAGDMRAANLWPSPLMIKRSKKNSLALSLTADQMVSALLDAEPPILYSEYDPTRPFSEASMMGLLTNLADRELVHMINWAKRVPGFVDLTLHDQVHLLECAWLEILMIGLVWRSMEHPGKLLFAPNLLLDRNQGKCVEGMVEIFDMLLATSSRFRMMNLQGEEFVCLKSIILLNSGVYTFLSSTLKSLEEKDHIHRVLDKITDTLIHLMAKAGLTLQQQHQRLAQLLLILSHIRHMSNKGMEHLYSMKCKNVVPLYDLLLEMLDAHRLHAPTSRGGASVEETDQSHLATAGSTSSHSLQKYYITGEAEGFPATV

Consider `CC1(C)C(C(=O)OC(C#N)c2cccc(Oc3ccccc3)c2)C1(C)C` (configuration not stated), for which the AC50 was 19000 nM (active) in assay [1]; 15400 nM (active) in [3]; 2560 nM (active) in assay [5]; 515 nM (active) in [6]; 13500 nM (active) in [7]; 16200 nM (active) in assay [8]. The AC50 is 10000 nM (active) in assay [9], 4540 nM (active) in [10], 1980 nM (active) in assay [11] and 1010 nM (active) in assay [12]. In addition, the result in assay [2] and in [4] was inactive.

As to `CCCCC(C#N)(Cn1cncn1)c1ccc(Cl)cc1` (configuration not stated), in assay [13], the outcome was inactive.

As to `N#Cc1c[nH]cc1-c1cccc2c1OC(F)(F)O2`, the outcome in assay [14] was inactive.

Take `CC(C)C1(C)N=C(c2ncccc2C(=O)O)NC1=O` (configuration not stated): the compound was called inactive in assay [15] and in [14].

On to `CNC(=O)N(C)c1nnc(C(C)(C)C)s1`, for which the result in assay [13] was inactive.

Take `Cc1ccc(N=CN(C)C=Nc2ccc(C)cc2C)c(C)c1`: the outcome in assay [13] and in assay [15] was inactive.

As for `CCC(C)n1c(=O)[nH]c(C)c(Br)c1=O` (configuration not stated), the outcome in [13] was inactive.

With `CN/C(=N\[N+](=O)[O-])NCc1cnc(Cl)s1`, the call in assay [1], in [2], in [3], in assay [4], in assay [5] and in [6] was inactive. The compound was classed as inactive in assay [7], in [8], in assay [9], in assay [10] and in assay [12].

With `CCCN(CC)CC1COC2(CCC(C(C)(C)C)CC2)O1` (configuration not stated), the AC50 is 246 nM (active) in [1]; 136 nM (active) in assay [2]; 223 nM (active) in [3]; 325 nM (active) in assay [4]; 257 nM (active) in assay [5]; 93.3 nM (active) in [6]. The AC50 in [7] was 305 nM (active); in assay [8], 275 nM (active); in assay [9], 272 nM (active); in assay [10] it was 266 nM (active); in assay [11], 246 nM (active); in assay [12], 119 nM (active).

With `Cc1cc(C)nc(Nc2ccccc2)n1`, the result in [13] was inactive.

Take `CC1(C)CCC(=Cc2ccc(Cl)cc2)C1(O)Cn1cncn1` (configuration not stated): the result in assay [15] and in assay [14] was inactive.

With `Clc1nc(Cl)nc(Nc2ccccc2Cl)n1`, the compound was called inactive in assay [15] and in assay [14].

For the compound `CC(C)Nc1nc(Cl)nc(NC(C)C)n1`, the outcome in assay [13] was inactive.

As to `Nc1c(Cl)c(F)nc(OCC(=O)O)c1Cl`, the compound was called inactive in assay [15] and in assay [14].

As for `CCCCOCN(C(=O)CCl)c1c(CC)cccc1CC`, in assay [13], the result was inactive. For the same compound, the figures for the concentration at half-maximal activity (AC50) in assay [16] and in assay [17] were 17600 nM (active) and 37600 nM (active), respectively.

Consider `COP(=O)(OC)O/C(C)=C/C(=O)N(C)C`, for which the call in [1], in assay [2], in [4], in [5], in assay [6] and in [7] was inactive. Moreover, the compound was classed as inactive in assay [8], in [9], in assay [10], in assay [11] and in assay [12].

On to `Cn1c(-c2ccccc2)cc(-c2ccccc2)[n+]1C`, for which the call in assay [15] and in assay [14] was inactive.

Turning to `CS(=O)(=O)c1ccc(C(=O)C2C(=O)CCCC2=O)c([N+](=O)[O-])c1`, the result in assay [1], in [2], in assay [3], in [4], in [5] and in [6] was inactive. Also, the compound was classed as inactive in assay [7], in assay [8], in assay [9], in [10], in assay [11] and in [12]. Further, the figures for the AC50 in assay [16] and in assay [17] were 24800 nM (active) and 46300 nM (active), respectively.

For the compound `N#CN=C1SCCN1Cc1ccc(Cl)nc1`, the outcome in assay [1], in [2], in assay [3], in assay [4], in [5] and in assay [6] was inactive. Besides, the call in [7], in assay [8], in assay [9], in [10], in assay [15] and in assay [14] was inactive. For the same compound, the call in assay [12] was inactive.

With `OC(c1ccc(Cl)cc1)(c1ccc(Cl)cc1)C(Cl)(Cl)Cl`, the values for the half-maximal activity concentration (AC50) in [16] and in [17] were 76400 nM (active) and 15800 nM (active), respectively. The compound was called inactive in assay [15] and in [14].

Regarding `Cc1nc(N(C)C)nc(OC(=O)N(C)C)c1C`, the half-maximal activity concentration (AC50) was 44600 nM (active) in assay [16] and 10000 nM (active) in assay [17]. Further, the result in assay [14] was inactive.

For the compound `COC(=O)NS(=O)(=O)c1ccc(N)cc1`, in assay [13], the result was inactive.

Regarding `CCNC(=O)NC(=O)C(C#N)=NOC`, the compound was called inactive in assay [1], in assay [2], in [3], in assay [4], in assay [5] and in assay [6]. Also, the compound was classed as inactive in [7], in [8], in assay [9], in assay [10], in assay [11] and in [12].

As to `CCOc1cc(C(C)(C)C)ccc1C1COC(c2c(F)cccc2F)=N1` (configuration not stated), in assay [14], the result was inactive.

In the case of `Nc1cnn(-c2ccccc2)c(=O)c1Cl`, in assay [13], the outcome was inactive.

For the compound `Clc1cccc(C(Cl)(Cl)Cl)n1`, the outcome in assay [13] was inactive.

Broadly, the AC50 is the concentration giving half of the maximal activity seen.
